# GLP1R cytotox = cytotoxic in the GLP-1 receptor inverse agonist counter-screen; HEK293 cAMP-luciferase reporter cells, luminescence, 24 h; Potency, µM (doses to about 38.3 µM), most hits filed as inhibitors; 410,000 tested, 0.13% active;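 note: loss of luciferase light is scored as toxicity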
#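 Seeding density was 200 cells/uL; after overnight-length (12 h) culture, 23 nL compounds went on for 24 h at 37 °C. Readout used a luciferase detection reagent, luminescence taken after 12 min at room temperature.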
# GLP1R ag = GLP-1 receptor (human) agonism; HEK293 GLP-1R CRE-luciferase, luminescence, 4-6 h; cells express a hypersensitive GLP-1R form; 380,000 tested, 0.007% active; P43220; Potency, µM (titrated, usually from 45.6 µM), hits mostly activators
# RGS4 inh = human RGS4 inhibition; 390,000 tested, 0.039% active; Potency, µM (highest dose often 114 µM), usual class: inhibitors; Transcreener GDP fluorescence polarization, RGS4-accelerated GTP hydrolysis; note: nearly all actives have a fitted effect of over 75% in size
#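 MLSMR compounds (23 nl, pin-transferred) preincubated 10 min at room temperature with a 500nM (2x) first reagent, then RGS4 at 900nM (2x) plus Transcreener GDP mix added; fluorescence polarization (620/688 nm) read before and after 90 min at 30 °C.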
# GLP-1R inv ag = inverse agonists of human GLP-1 receptor. 410,000 tested, 1.6% active. P43220. HEK293 GLP-1R CRE-luciferase, luminescence, 24 h; GLP-1R form is constitutively active. Potency, µM (top dose mostly 38.3 µM), actives largely listed as inhibitors. AID 624417; note: nearly all actives have a fitted effect of over 55% in size
#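 Cells are plated, allowed 12 hours at 37 deg C, then treated with compounds for 24 hr before luciferase detection reagent is added and luminescence is read after 12 min at room temperature. The HEK293 line carries constitutively active GLP-1R with a cAMP-responsive reporter.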
# PTHR1 agonist = activates the human parathyroid hormone receptor PTHR1; Potency, µM (highest dose often 115 µM), most hits filed as activators; HEK293 GP2 PTHR1 cells, GloSensor cAMP luminescence, 1 h; Q03431; 410,000 tested, 0.075% active; note: nearly all actives have a fitted effect of over 55% in size
# Target sequence (Q03431 whole entry, looked up): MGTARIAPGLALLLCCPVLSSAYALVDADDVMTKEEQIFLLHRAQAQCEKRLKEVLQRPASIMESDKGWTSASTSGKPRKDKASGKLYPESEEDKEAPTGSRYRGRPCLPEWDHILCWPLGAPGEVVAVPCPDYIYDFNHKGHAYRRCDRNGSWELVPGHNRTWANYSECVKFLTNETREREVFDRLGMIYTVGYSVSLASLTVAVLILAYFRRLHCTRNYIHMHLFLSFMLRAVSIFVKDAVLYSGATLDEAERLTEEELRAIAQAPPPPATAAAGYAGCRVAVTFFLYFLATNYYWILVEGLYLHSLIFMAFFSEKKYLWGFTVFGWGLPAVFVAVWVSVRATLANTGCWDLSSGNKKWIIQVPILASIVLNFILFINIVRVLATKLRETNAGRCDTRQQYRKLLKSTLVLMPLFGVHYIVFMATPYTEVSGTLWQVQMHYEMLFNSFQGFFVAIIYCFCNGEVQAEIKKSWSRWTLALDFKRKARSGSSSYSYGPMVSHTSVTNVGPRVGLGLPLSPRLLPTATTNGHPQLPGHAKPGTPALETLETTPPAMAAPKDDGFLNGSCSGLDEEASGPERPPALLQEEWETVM
#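 HEK-293-derived GP2 cells expressing PTHR1 and a GloSensor cAMP reporter, 3,000/well, plated overnight, given luciferin plus IBMX (each 0.5 mM as added) for 1 h at 37 °C, then compound for 1 h at 37 °C. Luminescence was read after 15 min at room temperature.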
# A number is an active result; 0 = inactive; ? = inconclusive; - = no result given. Hits are enriched below; roughly 1.7% of the tested compounds scored in any of these assays. Calls come from the whole dose curve; as a rule, active = well fitted curve in the direction sought with a large enough effect; inconclusive = small, poorly fitted or top-dose-only effect, or another doubt; inactive = no such curve, though single readings can be large; an effect the other way counts as inactive or inconclusive.
SMILES,GLP1R cytotox,GLP1R ag,RGS4 inh,GLP-1R inv ag,PTHR1 agonist
Cc1ccc(C(=O)Nc2ccc(-c3cn4cccnc4n3)cc2)cc1C,0,0,0,0,0
CCOc1ccc(NC(=O)/C(C=Nc2ccccc2)=C(\C)O)cc1,0,0,0,0,0
CCc1ccc(CN2CCC(n3nccc3NC(=O)c3ccccc3C)CC2)cc1,?,0,0,5.6µM,0
N[C@@H](C(=O)N[C@H]1C(=O)N2C(C(=O)O)=C(Cl)CC[C@H]12)c1ccccc1,-,0,-,-,-
O=C(NNc1ccc([N+](=O)[O-])cc1)c1ccco1,?,0,0,?,0
Nc1ccccc1Nc1cc(-c2cccc(Cl)c2)nn1-c1ccccc1,0,0,0,10µM,0
COc1ccc(-c2onc(C)c2C)cc1S(=O)(=O)Nc1ccc(OC(F)(F)F)cc1,0,-,0,13µM,0
COc1ccc(C(=O)NC(C)C2CC3CCC2C3)c(OC)c1 (stereo not given),0,0,0,10µM,0
CCn1nc([N+](=O)[O-])c(C(C#N)c2nc3cc(C(F)(F)F)ccc3s2)c(Cl)c1=O (stereo not given),5µM,0,?,0,0
CCOC(=O)C1=C(N)Oc2cc(O)ccc2C1c1ccc([N+](=O)[O-])cc1 (stereo not given),0,0,0,10µM,0
C=CCN(Cc1cc(OC)ccc1OC)C(=O)c1cc2ccc(OC)cc2[nH]1,0,0,0,11µM,0
CCCn1c(CCNc2nc(-c3ccc(Cl)c([N+](=O)[O-])c3)cs2)nc2cc(Cl)c(Cl)cc21,0,0,0,0,0
Cc1ccc(C)c(OCCC(=O)NCCc2ccc(Cl)cc2)c1,0,0,0,10µM,0
COc1ccc(C(=O)NCCn2cc(SCC(=O)Nc3ccc4c(c3)OCCO4)c3ccccc32)cc1,?,0,0,?,0
O=C(/C=C/c1cn(-c2ccccc2)nc1-c1cccc(Cl)c1)N1CCN(c2ccccn2)CC1,0,0,0,7.1µM,0
O=C(CN1C(=O)CCn2nc(-c3ccccc3)cc21)NCc1ccc(F)cc1,0,-,0,0,0
COCCNC(=O)c1cccc(OC2CCN(Cc3ccc(C(=O)OC)cc3)CC2)c1,0,0,0,0,0
CCCc1cc(=O)oc2cc(C)c3c(C(C)(C)C)coc3c12,0,-,0,0,0
COc1ccc(-c2coc3c(C(=O)NCCN(C)C)cccc23)c(C)c1,0,0,-,11µM,0
CC(CNC(=O)C1CCN(Cc2cc3ccccc3n2Cc2ccccc2)CC1)c1ccccc1 (stereo not given),0,-,0,10µM,0
CC(C)N(Cc1nc(-c2ccc(Cl)cc2)no1)C(=O)CCC1CCCC1,0,0,0,10µM,0
CC1CN(C(=O)c2ccccc2OCc2ccc(Cl)cc2Cl)CC(C)O1 (stereo not given),0,0,0,10µM,0
CCCC(c1nnnn1Cc1ccco1)N1CCN(c2cc(Cl)ccc2C)CC1 (stereo not given),0,0,0,5µM,0
Cc1cccc(Cc2c(C)nc3nc(SCC(=O)NCc4ccccc4)nn3c2C)c1,?,0,0,?,0
CCC(C(=O)NCc1ccccc1OC)n1nc(C)n2c(cc3sccc32)c1=O (stereo not given),0,-,0,0,0
SMILES,GLP1R cytotox,GLP1R ag,RGS4 inh,GLP-1R inv ag,PTHR1 agonist
CN(C(=O)CSc1nc2ccccc2n1Cc1cccc(C(F)(F)F)c1)c1ccccc1,0,-,0,10µM,0
CCOC(=O)C(CCCOc1ccc(C(C)CC)cc1)C(=O)OCC (stereo not given),0,0,0,10µM,0
COc1ccc(OC)c(NC(=O)C2(C)CCN2Cc2ccccc2OC(F)F)c1 (stereo not given),0,0,-,?,0
CN(C)[C@H]1C(=O)C(C(=O)NCN2CCCC2)=C(O)[C@]2(O)C(=O)C3=C(O)c4c(O)cccc4[C@@](C)(O)[C@H]3C[C@@H]12,-,0,-,-,-
NCCCC(N)C(=O)O (stereo not given),-,0,-,-,-
O=C(CC(C(=O)c1ccccc1)c1ccccc1)c1ccccc1 (stereo not given),0,0,0,10µM,0
CCOC(=O)C(C)/C(C)=N/NC(N)=S (stereo not given),0.562µM,0,0,?,0
CCOC(=O)C1(Nc2nccs2)Sc2ccccc2NC1=O (stereo not given),?,0,0,?,0
Cc1ccc(Nc2nc3ccccc3s2)cc1,0,0,0,0,0
CSc1nc(-c2ccccc2)nc(N2CCN(C)CC2)c1C(C)=O,0,0,0,3.16µM,0
CCOC(=O)C1CCN(C(c2ccccc2OC)c2c(O)cc(C)n(CCOC)c2=O)CC1 (stereo not given),0,-,0,0,0
CCN(Cc1ccccc1)S(=O)(=O)c1ccc(C(=O)N(CCCN(C)C)c2nc3cc(C)cc(C)c3s2)cc1,?,0,0,?,0
CC[n+]1c(C)cc2c(sc3ccccc32)c1C,0,0,0,0,0
CC1CCN(C(=O)CN2CCSc3ccccc32)CC1,0,-,0,0,0
O=C(CC1C(=O)NCCN1C(=O)c1ccc(Cl)cc1)Nc1ccc(F)cc1 (stereo not given),0,0,0,0,0
CC(Nc1nc(-c2ccncc2)nc2ccccc12)c1ccccc1 (stereo not given),0,?,0,7.1µM,0
COc1ccc(-n2c(C)cc(C(=O)Cn3c(NCCO)nc4ccccc43)c2C)cc1,0,0,0,10µM,0
Oc1ccc(CNc2ccccc2)c2cccnc12,?,0,0,6.3µM,0
CCC(Oc1ccccc1)C(=O)Nc1cc(-c2ccccc2OC)nn1-c1ccccc1 (stereo not given),0,-,0,4.5µM,0

# High-throughput results from PubChem BioAssay.
